Source: PubChem
Wee1 stabilizer – inhibitors of human Wee1 degradation; HeLa Luc-Wee1K328M stability, luciferase luminescence; 100% = proteasome inhibitor MG132 effect; reporter increase, % at 5 µM; 220,000 tested, 1.2% active;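 active means activation above the mean of all tested compounds plus 3 SD, set per screening run, cut at about 8.8% in these data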;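 further: cells exposed to compound for 20 h before luminescence read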
EP2 mod – modulates human prostaglandin E2 receptor EP2 signaling; induction, % at 25 µM; EP2-expressing cells, cAMP HTRF FRET, PGE2 co-stimulation; 260,000 tested, 0.83% active; P43116;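 active means compounds whose cAMP rise, as percent of the full-agonist control response, exceeds 60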;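 further: rat C6 glioma line stably carrying human EP2 under a CMV promoter; the protocol text gives 20 µM as final concentration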
HSV replic up – increases HSV replication in cells; HSV replication augmentation in cells, fold increase; maximum fold increase; 220,000 tested, 0.005% active; AID 1956; in the data active means maximum fold increase above about 1.5; inconclusive means no clear call, values can overlap the other calls; tested in PC3 cells
Furin inh – inhibitors of human furin; purified furin, fluorogenic substrate cleavage; P09958; 220,000 tested, 0.061% active; inhibition, % at 20 µM or 30 µM; in the data active means inhibition above about 25%
Target sequence (P09958 108-714 limits assumed): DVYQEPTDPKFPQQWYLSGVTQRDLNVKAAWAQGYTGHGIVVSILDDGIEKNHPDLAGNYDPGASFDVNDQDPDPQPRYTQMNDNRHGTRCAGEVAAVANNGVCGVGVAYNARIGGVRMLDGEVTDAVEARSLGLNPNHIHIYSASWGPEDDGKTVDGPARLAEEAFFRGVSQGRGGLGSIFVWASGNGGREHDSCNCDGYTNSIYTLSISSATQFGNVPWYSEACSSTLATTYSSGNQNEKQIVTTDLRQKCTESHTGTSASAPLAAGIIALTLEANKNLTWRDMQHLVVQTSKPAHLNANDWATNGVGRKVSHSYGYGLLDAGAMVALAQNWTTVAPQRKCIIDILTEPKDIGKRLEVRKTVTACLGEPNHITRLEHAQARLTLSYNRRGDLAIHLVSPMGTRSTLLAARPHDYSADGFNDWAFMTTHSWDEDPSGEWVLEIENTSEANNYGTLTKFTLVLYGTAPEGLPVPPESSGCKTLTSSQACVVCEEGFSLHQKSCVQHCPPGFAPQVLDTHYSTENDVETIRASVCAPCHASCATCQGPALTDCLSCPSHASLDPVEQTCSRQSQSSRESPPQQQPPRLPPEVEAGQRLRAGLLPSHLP
PGE2 EP2 inh – EP2 receptor (human) inhibition. C6 glioma cells expressing human EP2, cAMP TR-FRET; cells stimulated with saturating PGE2. P43116. inhibition, % at 25 µM. 260,000 tested, 0.52% active;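 active means percent inhibition above 40 after rounding to a whole number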;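 further: rat C6 glioma host cells with rolipram phosphodiesterase inhibitor present; the protocol text gives 20 µM as final concentration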
p47phox inh – p47phox (human) inhibition; AID 1274; 220,000 tested, 0.53% active; p47phox/p22phox peptide binding, fluorescence polarization, 2 h; inhibition, % at 24.7 µM;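 active means inhibition above about 30%, limit read from the data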
Hits are given with their value; . = inactive; ? = inconclusive; / = no result shown; + = active, no number; ! = a repeat was not active. Rows were chosen to be rich in hits. Some 2.8% of all compounds tested hit in one or more screens of this group.

SMILES	Wee1 stabilizer	EP2 mod	HSV replic up	Furin inh	PGE2 EP2 inh	p47phox inh
CCOc1ccc2nc3sc(C(=O)N4CCCCC4)c(N)c3cc2c1	/	.	/	/	.	/
COc1ccc(C=O)c(OC)c1	.	.	.	.	.	.
CC(=O)c1sc(-c2ccccc2)cc1NS(=O)(=O)c1ccccc1	.	.	.	.	80.6	.
CCc1cc(C(c2ccccn2)N2CCN(C)CC2)c(NC(=O)c2ccccc2)s1 (centres undefined)	.	.	/	25	.	.
O=[N+]([O-])c1ccc(N/N=C\c2cccn2-c2ccccc2)nc1	.	.	/	.	/	38
COc1ccc2c(c1)C(c1ccc(N3CCOCC3)cc1)=NNC(c1ccco1)=N2	/	.	/	/	.	/
O=c1oc2ccccc2n1CCCCCn1c(=O)oc2ccccc21	.	.	.	.	.	.
CN(C)c1ccc(/C=C/c2ccc3ccccc3[n+]2C)cc1	.	.	.	.	100	.
CCCC(c1nnnn1Cc1ccco1)N(Cc1cc2cc(C)ccc2[nH]c1=O)C1CCCC1 (centres undefined)	/	68.2	/	/	.	/
CC(C)(C)N(Cc1ccccc1)C(=O)c1ccc(Cl)cc1[N+](=O)[O-]	.	62.7	.	.	.	.
COc1ccc(OC)c(N)c1	.	.	/	.	/	106.3
CCOC(=O)CSC1=NC(=O)/C(=C\c2ccc(OC(C)=O)cc2)S1	.	.	.	.	53.4	.
O=C1ON=C(c2ccccc2)/C1=C\c1ccco1	.	.	.	.	.	.
COc1ccc(NC(=O)c2ccco2)cc1NC(=O)c1ccccc1OC	/	.	/	/	.	/
O=C(CNC(=S)N(CCCN1CCOCC1)Cc1cccs1)NC1CCCC1	.	.	.	.	.	34.6
Clc1cccc(Cl)c1CSc1nnc(CN2CCOCC2)n1-c1ccccc1	10.5	.	.	.	.	.
O=c1[nH]ncc2c3ccccc3n(Cc3ccc(F)cc3)c12	.	.	.	.	.	.
COc1ccccc1C(=O)N1CCN(Cc2cccc(OC)c2OC)CC1	/	.	/	/	.	/
COc1cccc(C2(NC(=O)CCn3nc(C)c(C)c3C)CCCC2)c1	/	.	/	/	.	/
CCCC(=O)c1c(NCCO)cc(C)oc1=O	8.9	.	.	.	.	.
CCN1CCN(C(=O)/C=C/c2ccccc2[N+](=O)[O-])CC1	.	.	.	.	.	.
O=C(O)CCC(=O)c1ccc2ccc3cccc4ccc1c2c34	.	.	.	.	53.2!	.
OCCN1CCN(CCCN2c3ccccc3Sc3ccc(Cl)cc32)CC1	.	.	.	.	.	.
CCC(C)(C)n1nnnc1C(C(C)C)N(Cc1ccccc1)Cc1cc2cc(C)ccc2[nH]c1=O (centres undefined)	/	79.6	/	/	.	/
CCc1c(C)[nH]c2ccc(C)cc2c1=S	/	.	/	/	.	/
SMILES	Wee1 stabilizer	EP2 mod	HSV replic up	Furin inh	PGE2 EP2 inh	p47phox inh
CCOC(=O)c1cnc2ccc(OCC)cc2c1N1CCN(c2ccccc2OC)CC1	.	.	.	.	.	.
O=C(Nc1ccccc1Oc1ccccc1)C1CCCC1	.	61	.	.	.	.
Cc1cc(C)n(CCNS(=O)(=O)c2ccc3c(c2)NC(=O)C(C)O3)n1 (centres undefined)	/	.	/	/	.	/
Cc1ccc(NC(=O)CCCSc2nc(-c3ccco3)cc(C(F)(F)F)n2)c(C)c1	/	.	/	/	.	/
O=C(/C=C/c1ccc2c(c1)OCO2)c1ccc(F)cc1	.	.	.	.	.	.
Cc1cc2c(o1)c1cnn(CC(=O)N3CCOCC3)c(=O)c1n2C(C)C	/	.	/	/	/	/
O=C(COc1ccc(Cl)cc1Cl)NC(=O)N1CCOCC1	.	.	.	35.6	.	.
CC1CCN(CC(=O)Nc2ccccc2C(=O)c2ccccc2)CC1	.	63	.	.	.	.
Cc1ccc(Oc2nc3ccccc3n3cccc23)cc1	.	.	.	.	.	.
Cc1ccc(C(=O)Nc2c(-c3cccs3)c(=O)c3ccccc3n2C)cc1	9.1	.	.	.	.	.
COc1ccc2c(-c3ccccc3)cc(SCC(=O)NC(N)=O)nc2c1	.	.	.	.	.	.
C/C(N[O-])=C(\C)[N+]([O-])=[Co].C/C(N[O-])=C(\C)[N+]([O-])=[Co].CC(=N\[O-])/C(C)=N/[O-].CC(=N\[O-])/C(C)=N/[O-].[CH3-].[CH3-]	/	.	/	/	.	/
Cc1sc(/C=C2\C(=O)ON=C2c2ccccc2)cc1Br	.	.	.	.	.	.
Oc1oc(-c2ccccc2)nc1C=NCc1ccccc1	.	.	.	.	.	.
c1ccc(CC2=NCCN2)cc1	.	.	.	.	.	54
CC(C)(C)c1cccc(P(=O)(c2ccccc2)c2ccccc2)c1O	.	66.2	.	.	.	.
CN(C)c1ccc2nc3ccc(=[N+](C)C)cc-3sc2c1	.	.	.	.	+	+
Cc1sc2nc(C3CC3)n3c(=O)n(CC(=O)N(C(C)C)C(C)C)nc3c2c1C	/	.	/	/	/	/
O=C(NC1CCCC1)C1CC1c1ccccc1 (centres undefined)	.	.	.	25	.	.
C/C(N[O-])=C(\C)[N+]([O-])=[Co].CC(=N\[O-])/C(C)=N/[O-].C[CH-][C@@H](C)O.c1ccncc1	/	.	/	/	41.7	/
Cc1ccc2c(c1)nnn2C1CCN(S(=O)(=O)c2ccc(C(=O)NC3CCCCC3C)cc2)CC1 (centres undefined)	/	.	/	/	.	/
CC(NC(=O)C(=O)NCCC1=CCCCC1)c1ccccc1 (centres undefined)	8.8	.	.	.	.	.
N#C/C(=C\NC(=S)c1ccncc1)c1nc2ccccc2s1	/	.	/	/	52.5	/
Cc1cc(-c2ccccc2)nc2oc(C(=O)NN)c(N)c12	.	.	.	.	.	47
Cn1c(=O)c2c(nc(N3CCN(CCO)CC3)n2CCCc2ccccc2)n(C)c1=O	/	.	/	/	.	/
SMILES	Wee1 stabilizer	EP2 mod	HSV replic up	Furin inh	PGE2 EP2 inh	p47phox inh
COc1ccc(-c2nnc(-c3cc4c(ccc5ccccc54)oc3=O)o2)cc1	.	.	.	.	.	31.6
Cc1nc2cc(C(=O)N3CCC(c4ccncc4)CC3)ccc2s1	/	.	/	/	/	/
Cc1ccc2[nH]c(CCN(C)C)c(CSCc3c(CCN(C)C)[nH]c4ccc(C)cc34)c2c1	/	.	/	/	127.0	/
Nc1nn(-c2ccccc2)c(N)c1N=Nc1ccc2c(c1)OCO2	9.8	.	.	.	.	.
CCc1ccccc1NC(=O)COC(=O)c1ccccn1	/	.	/	/	.	/
Cc1cc(OCc2nc(N)nc(N)c2-c2ccc(Cl)c(Cl)c2)ccc1[N+](=O)[O-]	/	.	/	/	68.2	/
O=C(Nc1ccccc1C(=O)NCc1ccc(Cl)cc1)c1ccco1	.	.	/	.	/	31
